# The source made the active and inactive calls. Rule for the calls: active = hit-call score of the fitted dose curve at least 0.9, where 1 is the maximum; inactive = score below 0.9.
# Assay: ATG_FoxO_CIS: Attagene CIS-FACTORIAL HepG2 Assay for human Forkhead box O (FoxO) (AID 2282943)
# Conditions: HepG2 Attagene cis-reporter, FoxO element, mRNA; actives raise or lower the signal
# In short: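 Endogenous transcription factor activity read from multiplexed cis-promoter reporter transcripts in transiently transfected HepG2, 24 h after dosing. Reporter RNA measured via RT-PCR plus capillary electrophoresis of FAM-labeled products; gain or loss relative to DMSO.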
SMILES,outcome,AC50
CCC(C)c1ccc(O)cc1 (stereo not drawn),inactive,
Cc1cc(N=Nc2ccccc2C)ccc1N,inactive,
CCCCCCCCn1sccc1=O,,18.3 µM (active)
ClCCOCCCl,inactive,
c1ccc(NNc2ccccc2)cc1,inactive,
Cc1cccc(N)c1N,inactive,
Clc1ccc(C(c2ccc(Cl)cc2)C(Cl)(Cl)Cl)cc1,inactive,
O=C(N[C@H](c1ccccc1)[C@@H]1CN2CCC1CC2)c1c(Cl)ccc(C(F)(F)F)c1Cl,inactive,
CN(C)c1ccccc1,inactive,
CCCCCCCCOC(=O)c1ccc(C(=O)OCCCCCCCC)c(C(=O)OCCCCCCCC)c1,inactive,

# Assay: ATG_GATA_CIS: Attagene CIS-FACTORIAL HepG2 Assay for human GATA Binding Protein (AID 2282944)
# Conditions: HepG2 GATA cis-element reporter, Attagene multiplex mRNA; actives raise or lower the signal
# In short: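 Endogenous transcription factor activity was captured through cis-promoter-driven reporters in transfected HepG2 cells. After 24 h exposure, reporter transcripts were quantified by RT-PCR with fluorescent capillary electrophoresis, and responses fitted both directions against DMSO.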
SMILES,outcome,AC50
Nc1ccc(N=Nc2ccccc2)cc1,inactive,
N#CC(Br)(Br)C(N)=O,inactive,
OCCOCCO,inactive,
CC(C)(OOC(C)(C)c1ccccc1)c1ccccc1,inactive,
CCC(C)c1ccc(O)cc1 (stereo not drawn),inactive,
Cc1cc(N=Nc2ccccc2C)ccc1N,inactive,
CCC12COCN1COC2,inactive,
CCCCCCCCn1sccc1=O,,18.4 µM (active)
CCCCOC(=O)c1ccccc1C(=O)OCc1ccccc1,inactive,
COC(=O)Nc1nc2ccccc2[nH]1,inactive,
CC(C)(C)OOC(C)(C)CCC(C)(C)OOC(C)(C)C,inactive,
O=C1CCCO1,inactive,
CCC[CH2][Sn]([Cl])([CH2]CCC)[CH2]CCC,inactive,
[O-][Cl+]O,inactive,
ClCCOCCCl,inactive,
CC(C)(C)OOC(=O)c1ccccc1,inactive,
c1ccc(NNc2ccccc2)cc1,inactive,
Cc1ccc(N=C=O)cc1N=C=O,inactive,
c1ccc2c(c1)-c1cccc3cccc-2c13,inactive,
Cc1cccc(N)c1N,inactive,
Clc1ccc(C(c2ccc(Cl)cc2)C(Cl)(Cl)Cl)cc1,inactive,
CN(C)c1ccc(C(=O)c2ccc(N(C)C)cc2)cc1,inactive,
COC(=O)c1ccccc1N,inactive,
O=C(N[C@H](c1ccccc1)[C@@H]1CN2CCC1CC2)c1c(Cl)ccc(C(F)(F)F)c1Cl,inactive,
CN(C)c1ccccc1,inactive,
O=[N+]([O-])c1ccc(Oc2ccc(Cl)cc2Cl)cc1,inactive,
CCCCCCCCOC(=O)c1ccc(C(=O)OCCCCCCCC)c(C(=O)OCCCCCCCC)c1,inactive,
COP(=S)(OC)SCN1C(=O)c2ccccc2C1=O,inactive,
